PubChem BioAssay AID434989 (The Scripps Research Institute Molecular Screening Center, 2010)
Hit rate of the full screen: of about 330,000 compounds, about 1,400 (0.42%) were called active.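 How the source made its calls: active means inhibition above its plate's threshold, mean inhibition of all tested compounds on the plate plus 3 SD (cut at about 37% in these data); inactive means the rest.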 Only a selection was taken, and actives are over-represented in it overall.

The molecules below were run against Orexin/Hypocretin receptor type 1 (Homo sapiens) (UniProt O43613) (assay: OX1R (HCRTR1) antagonists, primary screen, fluorescence, CHO/OX1R cells, Fluo-8 calcium, orexin A (AID 434989;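 further: 0% = orexin A challenge wells and 100% = SB-334867-A antagonist wells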)). Settings: Fluo-8 calcium fluorescence, at 5 µM, active compounds read high.
Sequence of Orexin/Hypocretin receptor type 1 (Homo sapiens) (O43613 whole entry, looked up): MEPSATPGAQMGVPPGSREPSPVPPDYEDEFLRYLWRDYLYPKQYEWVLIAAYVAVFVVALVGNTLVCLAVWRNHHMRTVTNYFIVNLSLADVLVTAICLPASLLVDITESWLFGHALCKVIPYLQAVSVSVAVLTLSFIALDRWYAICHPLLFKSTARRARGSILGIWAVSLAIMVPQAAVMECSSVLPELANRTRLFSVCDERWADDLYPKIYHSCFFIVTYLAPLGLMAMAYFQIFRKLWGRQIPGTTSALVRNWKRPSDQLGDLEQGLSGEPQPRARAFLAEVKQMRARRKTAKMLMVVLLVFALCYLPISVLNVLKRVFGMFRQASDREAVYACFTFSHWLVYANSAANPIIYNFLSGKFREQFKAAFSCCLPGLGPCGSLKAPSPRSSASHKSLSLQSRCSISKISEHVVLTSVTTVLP

| Structure (SMILES) | inhibition |
| --- | --- |
| O=C1CSc2ccc(C(=O)NCc3ccccn3)cc2N1 | 7.19% (inactive) |
| COc1cc(/C=C/C(=O)OCC(=O)NC2CC2)cc(OC)c1OC | -7.25% (inactive) |
| COc1ccccc1NC(=O)COC(=O)CNC(=O)C1CCCCC1 | -0.83% (inactive) |
| CC1CCCCC1NC(=O)Cn1c(=O)cnc2ccccc21 (stereo not drawn) | -6.73% (inactive) |
| O=C(CN1C(=O)NC2(CCCCC2)C1=O)NCCc1c[nH]c2ccccc12 | -22.5% (inactive) |
| NCCN1CCN2C(=O)CN(C(=O)c3ccccc3)CC12 (stereo not drawn) | 3.19% (inactive) |
| CC(NC(=O)COC(=O)CCC(=O)c1ccc(Cl)cc1)c1ccccc1 (stereo not drawn) | -2.79% (inactive) |
| COc1cccc(OCc2cc(C(=O)N3CCN(C(=O)c4ccco4)CC3)no2)c1 | -6.35% (inactive) |
| N#C/C(=C/c1ccc(N2CCCCC2)o1)C(=O)NCCc1c[nH]c2ccccc12 | 61.6% (active) |
| Cc1ccc(C)c(N2CCN(C(=O)CCc3nc(-c4cccc(C(F)(F)F)c4)no3)CC2)c1 | -15.5% (inactive) |
| Cc1cc(C)cc(OCC(=O)NC(C)c2ccccc2)c1 (stereo not drawn) | -37.8% (inactive) |
| CCN(CC)S(=O)(=O)c1ccc(N(C)Cc2ccc(C(F)(F)F)cc2)nc1 | 29.3% (inactive) |
| O=C(CNC(=O)c1cccnc1)N/N=C/c1cccnc1 | 1.04% (inactive) |
| Cc1ccc(-n2[nH]c(C)c(/C=N/NC(=O)c3cccc([N+](=O)[O-])c3)c2=O)cc1C | 7.53% (inactive) |
| CC(=O)Nc1ccc(/C=N/NC(=O)c2cccs2)cc1 | 18.2% (inactive) |
| O=C(C[C@H]1C[C@H](C(=O)N2CCOCC2)[C@@]2(CCC3CCCC3)c3[nH]c4ccc(Cl)cc4c3CCN2C1=O)NCc1ccco1 | 21.8% (inactive) |
| Cc1ccccc1S(=O)(=O)N1[C@@H](c2cccc(Cl)c2)C(C(=O)O)=CC[C@H]1c1ccc(Cl)cc1 | 52.1% (active) |
| O=C1N[C@H](Cc2c[nH]c3ccccc23)COC(=O)[C@H](Cc2ccc(F)cc2)C/C=C\C[C@H]1CC(=O)N(CCO)Cc1ccccc1 | -2.05% (inactive) |
| O=C(COC(=O)c1ccc([N+](=O)[O-])o1)NC12CC3CC(CC(C3)C1)C2 | -17.3% (inactive) |
| CC[C@@H](C)[C@@H]1CN([C@@H](C)CN2CCC[C@H]2CN2C(N)=NC[C@H]2C(C)C)C(=N)N1CCc1ccc(Cl)c(Cl)c1 | -14.1% (inactive) |
| COc1cccc(C(=O)NNC(=O)c2cccc(F)c2)c1 | -14.5% (inactive) |
| COc1cccc(CC(=O)OCC(=O)NCc2ccc3c(c2)OCO3)c1 | -9.44% (inactive) |
| O=[N+]([O-])/C=C/c1ccc2c(ccn2Cc2ccccc2)c1 | 53.8% (active) |
| O=C1c2ccccc2C(=O)N1c1cccc2ccccc12 | -17% (inactive) |
| CCC(=O)c1ccc(OCC(=O)Nc2ccc3nc(C)sc3c2)cc1 | -9.93% (inactive) |
| O=[N+]([O-])c1c(NCCO)cc(Sc2nc3ccccc3s2)c2nonc12 | 59.3% (active) |
| OCCN(Cc1ccccc1)Cc1ccc(Cl)cc1 | 9.29% (inactive) |

| Structure (SMILES) | inhibition |
| --- | --- |
| CN(C)S(=O)(=O)c1ccc(N2CCCC2=O)c([N+](=O)[O-])c1 | -12.1% (inactive) |
| C[C@H](CO)N1C[C@H](C)[C@H](CN(C)CC2CC2)Oc2ccc(NC(=O)CCN3CCOCC3)cc2C1=O | 7.19% (inactive) |
| O=C(Nc1cccc2cccnc12)c1cccc(Cl)c1 | -10.3% (inactive) |
| O=C(CNC(=O)c1ccccc1)Oc1ccc([N+](=O)[O-])cc1 | -4.15% (inactive) |
| COc1cc(NC(=O)COC(=O)c2ccc([N+](=O)[O-])s2)cc(OC)c1OC | -20.3% (inactive) |
| COc1ccc2sc(-c3ccc(N(C)C)cc3)c(-c3ccc4cc[nH]c4c3)c2c1 | 1.84% (inactive) |
| COc1cccc2sc3cc(NCC[C@@H]4CCCN4C)ccc3c(=O)c12 | -2.27% (inactive) |
| Cc1noc(C)c1NC(=O)Nc1ccc2c(c1)C(=O)N([C@H](C)CO)C[C@H](C)[C@@H](CN(C)C(=O)Nc1ccccc1)O2 | -4.54% (inactive) |
| CC(=O)Nc1ccc(NC(=O)COC(=O)C2CCC(C(C)(C)C)CC2)cc1 (stereo not drawn) | -1.79% (inactive) |
| CCOC(=O)N1CCN(C(=O)C2CCN(S(=O)(=O)c3cc(Cl)ccc3OCC)CC2)CC1 | -21.5% (inactive) |
| Cc1ccc(NC(=O)COc2ccc(-n3ccnc3)cc2)cc1Cl | 49.1% (active) |
| C/C(N)=C(/C#N)C(=O)COC(=O)c1cc(-c2cccc(Br)c2)nc2ccccc12 | 15.2% (inactive) |
| CCOC(=O)[C@H]1[C@H]2COc3ccccc3[C@@H]2N2C(=O)CN(Cc3ccccc3)C(=O)[C@@]12C | -30.6% (inactive) |
| CN(C)CCNC(=O)c1[nH]nc2c1CCc1ccccc1-2 | -12% (inactive) |
| Oc1ccc2ccccc2c1N=Nc1nccs1 | 61% (active) |
| Oc1ccc(N=Nc2nccs2)c(O)c1 | -44.9% (inactive) |
| N#C/C(=C1\CCCN1)c1nc(-c2ccccc2)cs1 | 52.9% (active) |
| O=C(Nc1ccc(NC(=O)c2ccco2)c(Cl)c1)c1cccc([N+](=O)[O-])c1 | -19.9% (inactive) |
| C=CCC1(CC=C)CCCN1C(=O)c1cc(COc2ccc(-n3cncn3)cc2)on1 | 34.5% (active) |
| C=CCn1c(SCC(=O)Nc2nc3ccccc3s2)nnc1-c1ccccc1O | 68% (active) |
| Cc1onc(-c2c(F)cccc2Cl)c1C(=O)OCC(=O)N1C(C)CCCC1C (stereo not drawn) | -24.4% (inactive) |
| O=C(Nc1cccc2cccnc12)c1cccc(N2C(=O)CCC2=O)c1 | 45.5% (active) |
| CC1(C)C=Cc2c(ccc3c2OC[C@@H](c2ccc(O)cc2O)C3)O1 | 47.2% (active) |
| Cc1ccc([C@@H]2CC=C(C(=O)O)[C@H](c3cccc(Cl)c3)N2S(=O)(=O)c2ccc(C)cc2)cc1 | 10.8% (inactive) |
| CC(=O)N1CCCc2cc(S(=O)(=O)N3CCCC(C(=O)N4CCN(c5cccc(Cl)c5)CC4)C3)ccc21 (stereo not drawn) | 72.6% (active) |
| O=C(/C=C/c1ccc(Cl)c([N+](=O)[O-])c1)c1ccc(O)cc1 | -19.1% (inactive) |
